In PubChem BioAssay AID1159580 (chemical genetic matrix, 2015):
Out of some 5,500 compounds screened, about 2,000 (36%) were called active. Another 18% or so got no clear call; they are omitted. Rule as the data show it: active = normalized growth mostly below about 0.91 (no sharp cut-off); inconclusive = no clear call, values can overlap the other calls; inactive = mostly above about 0.92. This is one part of the list.

Experiment: chemical genetic growth profiling, strain panel (AID 1159580);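 also: tested at 20 µM; growth read once vehicle control cultures reached saturation at 30 °C; 1 = growth at the plate median or of vehicle wells; lower values mean less growth of the strain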
Settings: growth OD

Measured: normalized growth

CC(Cc1ccc(O)c(O)c1)(NN)C(=O)O (centres undefined)
inactive: S. cerevisiae deletion strains, locus YJR075W, strain HOC1, hits give low values 1.02 | S. cerevisiae deletion strains, locus YKL009W, strain mrt4, hits give low values 0.991 | S. cerevisiae deletion strains, locus YKL068W, hits give low values 0.997 | S. cerevisiae deletion strains, locus YKL085W, strain MDH1 (second series), hits give low values 0.992 | S. cerevisiae deletion strains, locus YKL085W, strain MDH1, hits give low values 0.992 | S. cerevisiae deletion strains, locus YKL160W, strain elf1, hits give low values 1.01 | S. cerevisiae deletion strains, locus YKL190W, strain CNB1, hits give low values 0.991 | S. cerevisiae deletion strains, locus YKR001C, strain vps1, hits give low values 1 | S. cerevisiae deletion strains, locus YKR026C, strain gcn3, hits give low values 0.988 | S. cerevisiae deletion strains, locus YKR091W, strain srl3, hits give low values 1.01 | S. cerevisiae deletion strains, locus YLL001W, strain dnm1, hits give low values 1.01 | S. cerevisiae deletion strains, locus YLL026W, hits give low values 1.01 | S. cerevisiae deletion strains, locus YLL041C, strain sdh2, hits give low values 1.01 | S. cerevisiae deletion strains, locus YLR027C, strain aat2, hits give low values 1.01 | S. cerevisiae deletion strains, locus YLR039C, strain RIC1, hits give low values 1.04 | S. cerevisiae deletion strains, locus YLR058C, strain SHM2, hits give low values 1.01 | S. cerevisiae deletion strains, locus YLR102C, strain apc9, hits give low values 1.02 | S. cerevisiae deletion strains, locus YLR113W, strain HOG1, hits give low values 0.918 | S. cerevisiae deletion strains, locus YLR221C, strain rsa3, hits give low values 1.01 | S. cerevisiae deletion strains, locus YLR258W, strain gsy2, hits give low values 0.999 | S. cerevisiae deletion strains, locus YLR262C, strain YPT6 (second series), hits give low values 0.978 | S. cerevisiae deletion strains, locus YLR262C, strain YPT6, hits give low values 1.03 | S. cerevisiae deletion strains, locus YLR268W, strain sec22, hits give low values 0.996 | S. cerevisiae deletion strains, locus YLR320W, strain mms22, hits give low values 1.02 | S. cerevisiae deletion strains, locus YLR330W, strain CHS5, hits give low values 1 | S. cerevisiae deletion strains, locus YLR342W, strain FKS1 (second series), hits give low values 0.966 | S. cerevisiae deletion strains, locus YLR342W, strain FKS1, hits give low values 0.992 | S. cerevisiae deletion strains, locus YLR357W, strain rsc2, hits give low values 0.973 | S. cerevisiae deletion strains, locus YLR370C, strain arc18, hits give low values 1.01 | S. cerevisiae deletion strains, locus YLR371W, strain rom2, hits give low values 1.01 | S. cerevisiae deletion strains, locus YLR384C, strain iki3, hits give low values 0.976 | S. cerevisiae deletion strains, locus YLR418C, strain cdc73, hits give low values 1.07 | S. cerevisiae deletion strains, locus YML016C, strain PPZ1, hits give low values 0.999 | S. cerevisiae deletion strains, locus YML032C, strain rad52, hits give low values 1.01 | S. cerevisiae deletion strains, locus YML120C, strain ndi1, hits give low values 0.99 | S. cerevisiae deletion strains, locus YML124C, strain tub3, hits give low values 1.01 | S. cerevisiae deletion strains, locus YMR058W, strain fet3, hits give low values 0.987 | S. cerevisiae deletion strains, locus YMR078C, strain ctf18, hits give low values 1.02 | S. cerevisiae deletion strains, locus YMR125W, strain sto1, hits give low values 1 | S. cerevisiae deletion strains, locus YMR129W, hits give low values 0.997 | S. cerevisiae deletion strains, locus YMR205C, strain PFK2, hits give low values 1.04 | S. cerevisiae deletion strains, locus YMR223W, strain ubp8, hits give low values 0.996 | S. cerevisiae deletion strains, locus YMR231W, strain pep5, hits give low values 1.01 | S. cerevisiae deletion strains, locus YMR263W, strain SAP30, hits give low values 0.988 | S. cerevisiae deletion strains, locus YMR307W, strain GAS1, hits give low values 1.05 | S. cerevisiae deletion strains, locus YNL067W, strain RPL9B, hits give low values 0.966 | S. cerevisiae deletion strains, locus YNL071W, strain lat1, hits give low values 0.993 | S. cerevisiae deletion strains, locus YNL183C, strain NPR1, hits give low values 0.912 | S. cerevisiae deletion strains, locus YNL209W, strain ssb2, hits give low values 0.993 | S. cerevisiae deletion strains, locus YNL233W, strain BNI4, hits give low values 0.982 | S. cerevisiae deletion strains, locus YNL248C, strain rpa49, hits give low values 1.01 | S. cerevisiae deletion strains, locus YNL250W, strain rad50, hits give low values 1 | S. cerevisiae deletion strains, locus YNL271C, strain bni1, hits give low values 1.01 | S. cerevisiae deletion strains, locus YNL298W, strain CLA4, hits give low values 1.02 | S. cerevisiae deletion strains, locus YNL307C, strain MCK1, hits give low values 1.02 | S. cerevisiae deletion strains, locus YNL322C, strain KRE1 (second series), hits give low values 1 | S. cerevisiae deletion strains, locus YNL322C, strain KRE1, hits give low values 0.999 | S. cerevisiae deletion strains, locus YNR049C, strain mso1, hits give low values 1.01 | S. cerevisiae deletion strains, locus YNR052C, strain pop2, hits give low values 1.01 | S. cerevisiae deletion strains, locus YOL006C, strain TOP1, hits give low values 0.989 | S. cerevisiae deletion strains, locus YOL012C, strain htz1 0.764 | S. cerevisiae deletion strains, locus YOL147C, strain pex11, hits give low values 1.01 | S. cerevisiae deletion strains, locus YOR001W, strain rrp6, hits give low values 0.987 | S. cerevisiae deletion strains, locus YOR061W, strain CKA2, hits give low values 1 | S. cerevisiae deletion strains, locus YOR069W, strain VPS5, hits give low values 1.03 | S. cerevisiae deletion strains, locus YOR070C, strain gyp1, hits give low values 1 | S. cerevisiae deletion strains, locus YOR080W, strain dia2, hits give low values 1 | S. cerevisiae deletion strains, locus YOR083W, strain WHI5, hits give low values 0.996 | S. cerevisiae deletion strains, locus YOR106W, strain vam3, hits give low values 0.984 | S. cerevisiae deletion strains, locus YOR136W, strain idh2, hits give low values 1.01 | S. cerevisiae deletion strains, locus YOR144C, strain elg1, hits give low values 1 | S. cerevisiae deletion strains, locus YOR184W, strain ser1, hits give low values 1.03 | S. cerevisiae deletion strains, locus YOR231W, strain MKK1, hits give low values 0.955 | S. cerevisiae deletion strains, locus YOR265W, strain rbl2, hits give low values 0.993 | S. cerevisiae deletion strains, locus YOR270C, strain vph1, hits give low values 1.11 | S. cerevisiae deletion strains, locus YOR290C, strain snf2, hits give low values 1 | S. cerevisiae deletion strains, locus YOR316C, strain cot1, hits give low values 1.01 | S. cerevisiae deletion strains, locus YPL051W, strain arl3, hits give low values 0.991 | S. cerevisiae deletion strains, locus YPL055C, strain LGE1, hits give low values 0.926 | S. cerevisiae deletion strains, locus YPL078C, strain atp4, hits give low values 0.991 | S. cerevisiae deletion strains, locus YPL106C, strain sse1, hits give low values 0.918 | S. cerevisiae deletion strains, locus YPL240C, strain hsp82, hits give low values 1 | S. cerevisiae deletion strains, locus YPL256C, strain CLN2, hits give low values 0.968 | S. cerevisiae deletion strains, locus YPR119W, strain clb2, hits give low values 1.01 | S. cerevisiae deletion strains, locus YPR141C, strain kar3, hits give low values 0.999 | S. cerevisiae deletion strains, locus YPR163C, strain tif3, hits give low values 1.01 | S. cerevisiae deletion strains, locus YPR167C, strain met16, hits give low values 1.02 | S. cerevisiae deletion strains, strain wtn01, hits give low values 1.01 | S. cerevisiae strains, strain wild type, hits give low values 0.988
